Consider three compounds from PubChem BioAssay (EPA / NIEHS).

Common to all, as to conditions: mRNA level, 48 h; actives raise or lower the signal
Read-out in assay [1]: Alkaline Phosphatase, Placental (ALPP) gene, ALPP (gene 250)
As to the kind of experiment: LTEA_HepaRG_ALPP: Life Technologies and Expression Analysis (LTEA) Assay for Alkaline Phosphatase, Placental (ALPP) gene using HepaRG (AID 2283468).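 On AC50: differentiated human HepaRG liver cells in serum-free induction medium.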 Summed up: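 ALPP transcript level, measured by qRT-PCR and normalized to three housekeeping genes (ACTB, GAPDH, POLR2A), after 48 h dosing of differentiated HepaRG in serum-free induction medium. Top concentration 100 uM with half-log dilutions (8 points, 0.5% DMSO, duplicates); bidirectional fitting relative to DMSO.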

Read-out in assay [2]: Bcl-2 (BAD) gene, BAD (gene 572)
As to the kind of experiment: LTEA_HepaRG_BAD: Life Technologies and Expression Analysis (LTEA) Assay for Bcl-2 (BAD) gene using HepaRG (AID 2283469). Summed up:
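Read-out: qRT-PCR of BAD mRNA, normalized to three housekeeping genes. Human HepaRG cultures got 48 h chemical exposure in 0.5% DMSO, duplicate eight-point half-log series topping at 100 uM. Gain or loss of signal fitted versus DMSO vehicle.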

Read-out in assay [3]: Bcl-2 (BAX) gene, BAX (gene 581)
In words: LTEA_HepaRG_BAX: Life Technologies and Expression Analysis (LTEA) Assay for Bcl-2 (BAX) gene using HepaRG (AID 2283470). Put shortly: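 Cells were thawed, plated for 48 h, moved to serum-free induction medium and dosed for 48 h (highest concentration 100 uM, half-log steps, 0.5% DMSO). Total RNA was then analysed for BAX expression by qRT-PCR.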

Read-out in assay [4]: adenosine kinase (ADK) gene, ADK (gene 132)
As to the kind of experiment: LTEA_HepaRG_ADK: Life Technologies and Expression Analysis (LTEA) Assay for adenosine kinase (ADK) gene using HepaRG (AID 2283471). Summed up:
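ADK expression quantified by qRT-PCR, normalised to three housekeeping genes, after 48 h exposure of HepaRG cells to eight concentrations (top 100 uM, half-log steps, duplicate, 0.5% DMSO). Up- or down-regulation fitted relative to vehicle.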

Read-out in assay [5]: Alpha-fetoprotein (AFP) gene, AFP (gene 174)
As to the kind of experiment: LTEA_HepaRG_AFP: Life Technologies and Expression Analysis (LTEA) Assay for Alpha-fetoprotein (AFP) gene using HepaRG (AID 2283472). Put shortly:
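Chemicals were tested on differentiated HepaRG cells for 48 hours at eight concentrations up to 100 uM, with 0.5% DMSO as vehicle. AFP expression was then quantified by qRT-PCR and analyzed for gain or loss relative to DMSO.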

Read-out in another assay: BCL2L11 (gene 10018)
As to the kind of experiment: LTEA_HepaRG_BCL2L11: Life Technologies and Expression Analysis (LTEA) Assay for Bcl-2 (BCL2L11) gene using HepaRG (AID 2283473). Put shortly:
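BCL2L11 transcript levels are measured by Fluidigm qRT-PCR, normalized to three housekeeping genes. HepaRG cultures were plated 48 h, then treated 48 h with test chemical (top 100 uM, half-log, 0.5% DMSO vehicle); curves were fitted bidirectionally against DMSO.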

Read-out in assay [6]: Apoptosis regulator Bcl-2 (Homo sapiens) (UniProt P10415)
In words: LTEA_HepaRG_BCL2: Life Technologies and Expression Analysis (LTEA) Assay for Bcl-2 gene using HepaRG (AID 2283475). Put shortly: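 Plated human HepaRG cells are exposed to test chemicals for 48 h across eight concentrations from 100 uM downward in half-log steps (0.5% DMSO). BCL2 expression is then measured by qRT-PCR with housekeeping normalisation and fitted bidirectionally against vehicle.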

Read-out in assay [7]: Bcl-2 (BID) gene, BID (gene 637)
As to the kind of experiment: LTEA_HepaRG_BID: Life Technologies and Expression Analysis (LTEA) Assay for Bcl-2 (BID) gene using HepaRG (AID 2283476). Summed up:
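Cells are plated, cultured 48 h, switched to serum-free induction medium, then dosed 48 h (100 uM top, half-log steps, 0.5% DMSO). RNA is isolated and BID expression read by qRT-PCR.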

Read-out in another assay: Caspase-3 (Homo sapiens) (UniProt P42574)
In words: LTEA_HepaRG_CASP3: Life Technologies and Expression Analysis (LTEA) Assay for cysteine-aspartic acid protease (CASP3) using HepaRG (AID 2283477). Put shortly: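 Expression of CASP3 was quantified by TaqMan qRT-PCR against three housekeeping genes (ACTB, GAPDH, POLR2A), bidirectionally versus 0.5% DMSO. HepaRG cultures received compounds in duplicate, top 100 uM with half-log steps, for 48 h in serum-free induction medium.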

Read-out in assay [8]: Cytochrome P450 (CYP24A1), CYP24A1 (gene 1591)
In words: LTEA_HepaRG_CYP24A1: Life Technologies and Expression Analysis (LTEA) Assay for Cytochrome P450 (CYP24A1) using HepaRG (AID 2283478). Put shortly:
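mRNA of CYP24A1 quantified by TaqMan qRT-PCR (ACTB/GAPDH/POLR2A normalization) after 48 h chemical exposure of HepaRG cells, top concentration 100 uM, half-log steps, 0.5% DMSO vehicle, duplicates. Curves fitted bidirectionally against DMSO baseline.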

Read-out in assay [9]: Cytochrome P450 (CYP1A2), CYP1A2 (gene 1544)
In words: LTEA_HepaRG_CYP1A2: Life Technologies and Expression Analysis (LTEA) Assay for Cytochrome P450 (CYP1A2) using HepaRG (AID 2283479). Put shortly: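 CYP1A2 transcript measured by TaqMan qRT-PCR against three housekeeping genes after 48-hour chemical exposure of HepaRG cells. Eight-point half-log series topping at 100 uM in 0.5% DMSO, duplicates; gain or loss fitted relative to vehicle.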

Read-out in assay [10]: cysteine-aspartic acid protease (CASP8), CASP8 (gene 841)
As to the kind of experiment: LTEA_HepaRG_CASP8: Life Technologies and Expression Analysis (LTEA) Assay for cysteine-aspartic acid protease (CASP8) using HepaRG (AID 2283480). Put shortly: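 CASP8 transcript measured by TaqMan qRT-PCR with ACTB/GAPDH/POLR2A normalization, after 48 h chemical exposure of HepaRG cells in serum-free induction medium. Eight concentrations, top 100 uM, half-log steps, 0.5% DMSO vehicle; fits in both directions versus DMSO.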

Read-out in assay [11]: Cytochrome P450 (CYP2B6), CYP2B6 (gene 1555)
In words: LTEA_HepaRG_CYP2B6: Life Technologies and Expression Analysis (LTEA) Assay for Cytochrome P450 (CYP2B6) using HepaRG (AID 2283481). Summed up: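 CYP2B6 transcript level quantified by qRT-PCR against three housekeeping genes, fitted bidirectionally relative to DMSO. HepaRG cultures received chemicals for 48 h, 8-point half-log series from 100 uM in 0.5% DMSO, duplicate wells, serum-free induction medium.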

Read-out in assay [12]: Cytochrome P450 2C19 (Homo sapiens) (UniProt P33261)
In words: LTEA_HepaRG_CYP2C19: Life Technologies and Expression Analysis (LTEA) Assay for CYP2C19 using HepaRG (AID 2283482). Summed up: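 CYP2C19 transcript levels by qRT-PCR, normalized to three housekeeping genes, in HepaRG cells after 48 h chemical exposure. Eight-point half-log series topping at 100 uM, 0.5% DMSO vehicle. Increases and decreases both fitted against DMSO.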

Read-out in a further assay: CYP2C8 (gene 1558)
As to the kind of experiment: LTEA_HepaRG_CYP2C8: Life Technologies and Expression Analysis (LTEA) Assay for CYP2C8 using HepaRG (AID 2283483). Summed up: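 CYP2C8 expression measured by TaqMan qRT-PCR and normalized to three housekeeping genes. HepaRG cultures were treated for 48 h with an eight-point half-log series topping at 100 uM, vehicle 0.5% DMSO, duplicates; fitted both directions against DMSO.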

Read-out in another assay: CYP2C9 (gene 1559)
In words: LTEA_HepaRG_CYP2C9: Life Technologies and Expression Analysis (LTEA) Assay for CYP2C9 using HepaRG (AID 2283484). Summed up: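 CYP2C9 transcript level, quantified by TaqMan qRT-PCR against three housekeeping genes, was fitted bidirectionally relative to 0.5% DMSO. HepaRG cultures were treated 48 h, in duplicate, at eight half-log concentrations topping at 100 uM.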

Read-out in another assay: CYP2E1 (gene 1571)
In words: LTEA_HepaRG_CYP2E1: Life Technologies and Expression Analysis (LTEA) Assay for CYP2E1 using HepaRG (AID 2283485). Summed up: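 Readout is qRT-PCR of CYP2E1 mRNA, normalized to three housekeeping genes and fitted bidirectionally against 0.5% DMSO. HepaRG cells were dosed 48 h at eight concentrations, highest 100 uM with half-log dilutions.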

Read-out in the next assay: CYP4A11 (gene 1579)
As to the kind of experiment: LTEA_HepaRG_CYP4A11: Life Technologies and Expression Analysis (LTEA) Assay for CYP4A11 using HepaRG (AID 2283486). Summed up: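 Readout is CYP4A11 transcript level by qRT-PCR, normalized to three housekeeping genes and fitted bidirectionally against 0.5% DMSO. Human HepaRG cells were treated 48 h, in duplicate, with an 8-point half-log series topping at 100 uM.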

Read-out in assay [13]: Cytochrome P450 3A4 (Homo sapiens) (UniProt P08684)
In words: LTEA_HepaRG_CYP3A4: Life Technologies and Expression Analysis (LTEA) Assay for CYP3A4 using HepaRG (AID 2283487). Summed up: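 Differentiated HepaRG cells, plated 48 h, then dosed 48 h in serum-free induction medium with 0.5% DMSO, 8 half-log concentrations up to 100 uM, duplicate. CYP3A4 mRNA by qRT-PCR, normalized to ACTB/GAPDH/POLR2A; bidirectional fit versus DMSO.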

Calls of active or inactive are those of the source. How the source made its calls: active means hit-call score of the fitted dose curve at least 0.9, where 1 is the maximum; inactive means score below 0.9.

Chain of Cytochrome P450 3A4 (Homo sapiens) (P08684 whole entry, looked up): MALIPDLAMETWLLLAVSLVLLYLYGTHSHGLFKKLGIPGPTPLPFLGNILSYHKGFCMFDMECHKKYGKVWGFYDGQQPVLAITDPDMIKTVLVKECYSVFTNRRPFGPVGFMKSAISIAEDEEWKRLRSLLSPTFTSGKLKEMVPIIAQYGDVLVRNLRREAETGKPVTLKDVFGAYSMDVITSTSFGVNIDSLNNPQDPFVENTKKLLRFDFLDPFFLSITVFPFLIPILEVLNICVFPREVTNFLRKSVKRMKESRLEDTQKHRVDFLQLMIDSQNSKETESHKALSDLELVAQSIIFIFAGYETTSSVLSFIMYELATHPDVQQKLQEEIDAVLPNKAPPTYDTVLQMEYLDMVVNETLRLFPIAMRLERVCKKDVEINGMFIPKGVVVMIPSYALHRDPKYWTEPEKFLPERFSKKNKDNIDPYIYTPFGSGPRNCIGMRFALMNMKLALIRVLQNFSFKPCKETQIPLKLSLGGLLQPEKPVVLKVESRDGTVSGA
Chain of Cytochrome P450 2C19 (Homo sapiens) (P33261 whole entry, looked up): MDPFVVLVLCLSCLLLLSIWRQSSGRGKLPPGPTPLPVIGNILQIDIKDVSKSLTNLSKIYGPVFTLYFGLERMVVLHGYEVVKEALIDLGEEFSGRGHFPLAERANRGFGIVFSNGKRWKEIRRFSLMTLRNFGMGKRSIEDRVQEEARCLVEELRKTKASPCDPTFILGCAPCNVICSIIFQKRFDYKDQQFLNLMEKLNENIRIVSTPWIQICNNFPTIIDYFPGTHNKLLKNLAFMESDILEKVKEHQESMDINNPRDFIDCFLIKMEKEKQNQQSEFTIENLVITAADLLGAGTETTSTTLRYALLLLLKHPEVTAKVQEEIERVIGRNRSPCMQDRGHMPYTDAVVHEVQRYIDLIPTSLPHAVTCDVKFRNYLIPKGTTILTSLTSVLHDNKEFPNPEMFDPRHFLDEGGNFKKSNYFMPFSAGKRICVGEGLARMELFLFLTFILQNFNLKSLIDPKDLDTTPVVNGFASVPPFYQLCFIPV
Chain of Caspase-3 (Homo sapiens) (P42574 whole entry, looked up): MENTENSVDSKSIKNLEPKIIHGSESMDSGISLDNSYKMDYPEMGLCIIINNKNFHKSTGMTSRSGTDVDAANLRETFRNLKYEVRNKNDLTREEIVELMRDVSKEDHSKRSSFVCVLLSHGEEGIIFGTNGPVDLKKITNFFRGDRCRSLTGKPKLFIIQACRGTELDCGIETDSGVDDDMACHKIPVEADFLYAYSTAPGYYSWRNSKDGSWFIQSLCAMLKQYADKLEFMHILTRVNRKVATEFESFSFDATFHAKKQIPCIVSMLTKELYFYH
Chain of Apoptosis regulator Bcl-2 (Homo sapiens) (P10415 whole entry, looked up): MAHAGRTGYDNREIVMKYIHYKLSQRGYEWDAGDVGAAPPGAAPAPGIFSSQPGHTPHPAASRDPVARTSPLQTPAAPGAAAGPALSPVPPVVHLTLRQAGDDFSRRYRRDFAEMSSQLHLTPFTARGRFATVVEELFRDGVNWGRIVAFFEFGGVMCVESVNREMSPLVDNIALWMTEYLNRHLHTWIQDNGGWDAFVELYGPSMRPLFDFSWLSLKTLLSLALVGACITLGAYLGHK

A word on the AC50: it is the concentration giving half of the maximal activity seen. With `COC(=O)N(OC)c1ccccc1COc1ccn(-c2ccc(Cl)cc2)n1`, the result (in [1]; in assay [2]; in assay [8]; with CYP4A11 (gene 1579)) was inactive. The AC50 was 66.7 µM (active) in [3]; 77.8 µM (active) in assay [4]; 24.9 µM (active) in assay [5]; 20.5 µM (active) with BCL2L11 (gene 10018); 89.9 µM (active) in assay [6]; 75.3 µM (active) in [7]. Also, the AC50 was 79.5 µM (active) in the assay with Caspase-3 (Homo sapiens); 12.4 µM (active) in assay [9]; 80.1 µM (active) in assay [10]; 78.1 µM (active) in [11]; 77.8 µM (active) in assay [12]; 77.9 µM (active) in the assay with CYP2C8 (gene 1558). Also, the AC50 in the assay with CYP2C9 (gene 1559) was 74.7 µM (active); with CYP2E1 (gene 1571), 34.1 µM (active); in assay [13], 78.5 µM (active).

For the compound `COP(N)(=O)SC` (configuration not stated), the call (in [1]; in assay [2]; in assay [3]; in assay [4]; in [5]; with BCL2L11 (gene 10018)) was inactive. For the same compound, the compound was called inactive (in [6]; in assay [7]; with Caspase-3 (Homo sapiens); in assay [8]; in [9]; in assay [10]). The compound was called inactive (in [11]; in [12]; with CYP2C8 (gene 1558); with CYP2C9 (gene 1559); in the assay with CYP2E1 (gene 1571); with CYP4A11 (gene 1579)). The outcome in assay [13] was inactive.

Take `CON(C)C(=O)Nc1ccc(Cl)c(Cl)c1`: the AC50 in [1] is 42 µM (active); in [5] it was 74.2 µM (active); in assay [9], 29.8 µM (active); in [11] it was 24 µM (active); in assay [12] it was 65.1 µM (active); with CYP2E1 (gene 1571) it was 77.6 µM (active). Also, the results for the AC50 (in the assay with CYP4A11 (gene 1579); in assay [13]) were 86.6 µM (active) and 78.6 µM (active), respectively. Further, the compound was classed as inactive (in [2]; in [3]; in [4]; with BCL2L11 (gene 10018); in assay [6]; in assay [7]). Moreover, the call (with Caspase-3 (Homo sapiens); in assay [8]; in assay [10]; in the assay with CYP2C8 (gene 1558); with CYP2C9 (gene 1559)) was inactive.
